Over roughly 5,400 compounds, “IFI” has its median near 2; the highest 2% begin near 22. Only a selection was taken, and the highest values are over-represented in it overall.
Experiment: NOVARTIS: Inhibition Frequency Index (IFI) - the number of HTS assays where a compound showed > 50% inhibition/induction, expressed as a percentage of the number of assays in which the compound was tested.
Assay type: functional

Which IFI does the source give for CCCC(=O)N1CCN(c2nc(Cc3ccccc3)c3c(c2C#N)CC(C)(C)OC3)CC1 here?
Its IFI is 4.54%.

For COc1ccc(-c2nc(CN3CCCCC3)ccc2O)cc1, which IFI is on record?
The IFI was 0%.

For CCOC(=O)C1=C(C)NC2=C(C(=O)C(C(=O)OCC)C(c3ccccc3OC)C2)C1c1sccc1C (centres undefined), which IFI is on record?
The IFI was 3.49%.

For COc1ccc(C2(CNCC(O)c3cccc([N+](=O)[O-])c3)CCCC2)cc1OC (centres undefined), which IFI is on record?
The IFI was 0%.

With CC(=O)Nc1cc(C(=O)Nc2ccc(C3=NCCN3)cc2)ccc1C(=O)Nc1ccc(C2=NCCN2)cc1 as the molecule, how does the IFI read?
Its IFI is 0%.

With Cc1ccn(CC(=O)N2CCOc3c(cc(-c4csc5ccccc45)cc3OCCc3ccccn3)C2)n1 as the molecule, how does the IFI read?
The IFI was 4%.

For CC[n+]1c(/C=C/c2ccc(Cl)cc2)ccc2ccccc21, which IFI is on record?
Its IFI is 4.84%.

Which IFI does the source give for CCN1C=Cc2ccccc2/C1=C\c1ccc2ccccc2[n+]1CC here?
Its IFI is 23.6%.

With CC[n+]1c(C=C2C=CN(c3ccc(Cl)cc3)C=C2)ccc2ccccc21 as the molecule, how does the IFI read?
Its IFI is 15.4%.

For O=C(CCl)Nc1ccc(OC(F)F)cc1, which IFI is on record?
The IFI was 0%.

For COc1ccc2nc(-c3ccccc3)cc(NCCN(C)C)c2c1, which IFI is on record?
The IFI was 3.51%.

With O=c1cc(NC2CCN(CCCc3ccccc3)CC2)c2cc(Cl)ccc2o1 as the molecule, how does the IFI read?
Its IFI is 0%.

With CCOC(=O)c1cnc2cc(OCC(C)C)c(OCC(C)C)cc2c1O as the molecule, how does the IFI read?
Its IFI is 0.649%.

For CN1c2ccccc2N(C)C1c1ccc2c(c1)OCO2, which IFI is on record?
Its IFI is 0.621%.

With c1cn2c(-c3ccc(N4CCOCC4)cc3)cnc2c(NCc2ccc3c(c2)OCO3)n1 as the molecule, how does the IFI read?
Its IFI is 0%.

For c1ccc(C2=NN(c3ccccc3)C(c3ccc4c(c3)OCO4)N2c2ccc(N3CCOCC3)cc2)cc1 (centres undefined), which IFI is on record?
The IFI was 23.1%.

Which IFI does the source give for CCN1CCN(c2cc(C)c3cc(NC(=O)c4ccc(F)c([N+](=O)[O-])c4)ccc3n2)CC1 here?
Its IFI is 6.67%.

Which IFI does the source give for Cc1cc(Nc2cccc3ccccc23)nc(Nc2cccc3ccccc23)n1 here?
The IFI was 0%.

With O=S(=O)(c1ccccc1)N1CCN(CC2CNCCO2)CC1 (centres undefined) as the molecule, how does the IFI read?
The IFI was 1.41%.

Which IFI does the source give for Cc1oc2c(c1C(=O)NCc1cccnc1)C(=O)c1ccccc1C2=O here?
The IFI was 17.5%.

With Cc1oc2c(c1C(=O)NCCCn1ccnc1)C(=O)c1ccccc1C2=O as the molecule, how does the IFI read?
Its IFI is 24.3%.

With CCOC(=O)c1c(C)oc2c1C(=O)c1ccccc1C2=O as the molecule, how does the IFI read?
The IFI was 3.17%.

Which IFI does the source give for Cc1oc2c(c1C(=O)NCC1CCCO1)C(=O)c1ccccc1C2=O (centres undefined) here?
The IFI was 17%.

For Cc1oc2c(c1C(=O)N1CCC(C)CC1)C(=O)c1ccccc1C2=O, which IFI is on record?
The IFI was 15.4%.

With Cc1oc2c(c1C(=O)NC1CCS(=O)(=O)C1)C(=O)c1ccccc1C2=O (centres undefined) as the molecule, how does the IFI read?
Its IFI is 29.7%.

Which IFI does the source give for COc1cc(NC(C)CCCN(Cc2ccc(F)cc2)C(=O)CCc2ccccc2)c2ncccc2c1 (centres undefined) here?
Its IFI is 1.71%.

For COc1cc(NC(C)CCCN(Cc2ccc(OC)c(OC)c2)C(=O)CC(C)CC(C)(C)C)c2ncccc2c1 (centres undefined), which IFI is on record?
Its IFI is 3.64%.

Which IFI does the source give for O=C(Cc1cccs1)N1CCN(c2ccccn2)CC1 here?
Its IFI is 2.35%.

With COc1ccc(C[C@H](N)C(=O)N[C@H]2[C@@H](O)[C@H](n3cnc4c(N(C)C)ncnc43)O[C@@H]2CO)cc1 as the molecule, how does the IFI read?
Its IFI is 30.8%.

Which IFI does the source give for COCCN1C(=O)c2[nH]nc(-c3ccccc3O)c2C1c1ccc(SC)cc1 (centres undefined) here?
Its IFI is 0%.

With C[n+]1c2ccccc2nc2ccc(NC3CCCCC3N)cc21 (centres undefined) as the molecule, how does the IFI read?
Its IFI is 23.1%.

For C[n+]1c2ccccc2nc2ccc(NCCc3cnc[nH]3)cc21, which IFI is on record?
Its IFI is 15.4%.

Which IFI does the source give for COc1ccc2c(c1)[nH]c1c(N3CCN(C(c4ccccc4)c4ccccc4)CC3)ncnc12 here?
The IFI was 8.77%.

For Cc1ccc(S(=O)(=O)c2c(COC(=O)c3cccc(C)c3)c(-c3ccccc3)nn2C)cc1, which IFI is on record?
The IFI was 3.9%.

Which IFI does the source give for CN[C@H]1C[C@@H]2O[C@](C)([C@H]1O)n1c3ccccc3c3c4c(c5c6ccccc6n2c5c31)C(=O)NC4 here?
Its IFI is 46.2%.

With COc1cc2c(-c3cc(Br)ccc3O)nc3c(c(-c4ccccc4)nn3-c3ccccc3)c2cc1OC as the molecule, how does the IFI read?
Its IFI is 3.03%.

With CC[n+]1c(C=CN(C)c2ccccc2)oc(-c2ccccc2)c1-c1ccccc1 as the molecule, how does the IFI read?
The IFI was 22.7%.

Which IFI does the source give for CC[n+]1c(C=CN(C)c2ccccc2)sc2ccc(Cl)cc21 here?
Its IFI is 9.09%.

With CC[n+]1c(/C=C/N(C)c2ccccc2)sc(-c2ccccc2)c1-c1ccccc1 as the molecule, how does the IFI read?
The IFI was 14.3%.

With CC(NCc1ccccc1)c1cc(Cl)ccc1O (centres undefined) as the molecule, how does the IFI read?
The IFI was 0%.

Which IFI does the source give for Oc1c(C(Nc2ccccn2)c2cccc(Cl)c2Cl)ccc2cccnc12 (centres undefined) here?
Its IFI is 15.4%.

With Clc1ccc(-c2c[n+](-c3ccccc3)c3n2CCS3)cc1 as the molecule, how does the IFI read?
Its IFI is 0.725%.

For CC(C)(C)c1ccc(-c2c[n+](-c3ccccc3)c3n2CCCS3)cc1, which IFI is on record?
The IFI was 23.1%.

For Cc1ccc(-c2c[n+](-c3ccccc3)c3n2CCCS3)cc1, which IFI is on record?
The IFI was 7.69%.

Which IFI does the source give for CC1CNC2C(C)C3C(CC4C5CCC6CC(N)CCC6(C)C5CCC43C)OC2(O)C1 (centres undefined) here?
The IFI was 5.26%.

For Oc1ccccc1-c1nc2sc(-c3ccccc3O)nc2s1, which IFI is on record?
The IFI was 11%.

Which IFI does the source give for N#C/C(=C\C=C\c1ccc([N+](=O)[O-])o1)c1nc2ccccc2[nH]1 here?
Its IFI is 28.6%.

For CCN(CC)c1ccc(/C=C(/C#N)c2nc3ccccc3[nH]2)o1, which IFI is on record?
The IFI was 7.69%.

For N#C/C(=C\c1ccc(Sc2ccccc2)o1)c1nc2ccccc2[nH]1, which IFI is on record?
Its IFI is 6.74%.

Which IFI does the source give for COc1cc(C(=O)NC2CC3CCC(C2)N3C2CC2)cc(OC)c1OC (centres undefined) here?
The IFI was 0%.

Which IFI does the source give for O=C(C[n+]1cc(-c2ccccc2)n2c1CCC2)c1ccc(C2CCCCC2)cc1 here?
Its IFI is 12.5%.

Which IFI does the source give for COc1ccc(-c2c[n+](CC(=O)c3ccc(Cl)cc3)c3n2CCC3)cc1 here?
Its IFI is 5%.

With O=C(C[n+]1cc(-c2ccc(Cl)cc2)n2c1CCC2)c1ccc(C2CCCCC2)cc1 as the molecule, how does the IFI read?
The IFI was 27.5%.

Which IFI does the source give for c1cc2cc(CN3CCc4nc(N5CCCCC5)sc4C3)ccc2[nH]1 here?
Its IFI is 4.17%.

With CN1CCc2c(sc3nc(SCc4ccc(F)cc4)n(-c4ccccc4)c(=O)c23)C1 as the molecule, how does the IFI read?
The IFI was 2.5%.

With CC1C/C(=C/c2ccncc2)C(=O)/C(=C/c2ccncc2)C1 (centres undefined) as the molecule, how does the IFI read?
The IFI was 33.3%.

Which IFI does the source give for COc1cc(/C=C2\CC/C(=C\c3cc(OC)c(OC)c(OC)c3)C2=O)cc(OC)c1OC here?
The IFI was 2.7%.

Which IFI does the source give for COc1ccc2c(c1)c(C)cc[n+]2Cc1ccccc1 here?
The IFI was 6.3%.

With CC(C)(C)CC(=O)NCc1ccc(OC2CCN(CC(c3ccccc3)c3ccccc3)CC2)cc1 as the molecule, how does the IFI read?
Its IFI is 7.04%.

Which IFI does the source give for O=C1CCC(c2ccc(Cl)c(Cl)c2)c2ccc(O)cc21 (centres undefined) here?
The IFI was 0%.

For COc1cc2nc(N3CCN(c4nc(N)c5cc(OC)c(OC)cc5n4)CC3)nc(N)c2cc1OC, which IFI is on record?
The IFI was 23.1%.

With COc1ccc(-c2cc(C3CCN(c4nc(N)c5cc(OC)c(OC)cc5n4)CC3)n[nH]2)cc1OC as the molecule, how does the IFI read?
The IFI was 7.41%.

For COc1cc2nc(Nc3ccc(F)cc3)nc(N)c2cc1OC, which IFI is on record?
Its IFI is 0%.

With CCc1c2ccc(C)n2cc[n+]1CC as the molecule, how does the IFI read?
Its IFI is 6.02%.

Reference: ChEMBL document CHEMBL1156829
